# Screening data (PubChem)
# In the library only some 7.5% were active in any assay of this set; here they are far more common.
# ELG1 DNA repair: ELG1-dependent DNA repair inhibition; HEK293T ELG1-luciferase reporter, luminescence, 16 h; DNA damage induced by 5-fluorouridine; Potency, µM (titrated, usually from 46.1 µM), for the others: top-dose activity change, negative = inhibition, hits mostly inhibitors; hit rate 2.3% among 330,000; also: potency is read from the fitted curve at half-maximal effect; nearly all actives have a fitted effect of over 55% in size
#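 Reporter activity after DNA damage by 5-fluorouridine is monitored. Compound-treated cells incubate 16 hr at 37 °C, then ONE-Glo is added for 30 min before luminescence reading.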
# RORgamma inh: ROR gamma (mouse) transcription inhibition; hit rate 5.4% among 310,000; Drosophila S2 Gal4-RORgamma UAS-luciferase reporter, 20 h; AID 2551; P51450; Potency, µM (top dose mostly 53.6 µM), without a hit: at the top dose activity change, negative = inhibition, usual class: inhibitors; also: potency is read from the fitted curve at half-maximal effect; nearly all actives have a fitted effect of over 60% in size
#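 Luciferase reporter read in Schneider cells carrying Gal4-RORγ (mouse) and UAS-Photinus luciferase; cells given compound 1 h before 700 uM copper sulfate induction, then incubated 20 h at ambient temperature.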
# B2AR arrestin: beta2AR (human) beta-arrestin recruitment activity | AID 492947 | hit rate 0.02% among 330,000 | beta-arrestin recruitment to beta2AR, cell-based reporter | Potency, µM (doses to about 46.1 µM), for inactives: at the top dose activation, actives largely listed as activators | P07550;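 also: potency is read from the fitted curve at half-maximal effect; 0% = DMSO controls and full agonism = EC100 isoproterenol or metaproterenol; nearly all actives have a fitted effect of over 65% in size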
# VP16 counter: counter-screen for ROR gamma inhibitors: Gal4-VP16 reporter; Drosophila S2 Gal4-VP16 UAS-luciferase, luminescence, 20 h; AID 2546; hit rate 3.5% among 310,000; Potency, µM (titrated, usually from 53.6 µM), without a hit: at the highest dose activity, negative = inhibition, actives largely listed as inhibitors;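 also: Gal4-VP16 expression switched on by copper sulfate through the metallothionein promoter; potency is read from the fitted curve at half-maximal effect; nearly all actives have a fitted effect of over 50% in size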
# TSHR antag: antagonists of human thyroid stimulating hormone receptor | P16473 | TSHR-expressing cells, TSH-stimulated cAMP HTRF, 2 h; hits give low values | activity change, negative = inhibition, % at 11.5 µM | hit rate 0.2% among 330,000;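 active = activity change below a set negative limit, meaning inhibition stronger than a set level, cut at about -70% in these data; inconclusive = activity change between two set negative limits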
# Target sequence (P16473 whole entry, looked up): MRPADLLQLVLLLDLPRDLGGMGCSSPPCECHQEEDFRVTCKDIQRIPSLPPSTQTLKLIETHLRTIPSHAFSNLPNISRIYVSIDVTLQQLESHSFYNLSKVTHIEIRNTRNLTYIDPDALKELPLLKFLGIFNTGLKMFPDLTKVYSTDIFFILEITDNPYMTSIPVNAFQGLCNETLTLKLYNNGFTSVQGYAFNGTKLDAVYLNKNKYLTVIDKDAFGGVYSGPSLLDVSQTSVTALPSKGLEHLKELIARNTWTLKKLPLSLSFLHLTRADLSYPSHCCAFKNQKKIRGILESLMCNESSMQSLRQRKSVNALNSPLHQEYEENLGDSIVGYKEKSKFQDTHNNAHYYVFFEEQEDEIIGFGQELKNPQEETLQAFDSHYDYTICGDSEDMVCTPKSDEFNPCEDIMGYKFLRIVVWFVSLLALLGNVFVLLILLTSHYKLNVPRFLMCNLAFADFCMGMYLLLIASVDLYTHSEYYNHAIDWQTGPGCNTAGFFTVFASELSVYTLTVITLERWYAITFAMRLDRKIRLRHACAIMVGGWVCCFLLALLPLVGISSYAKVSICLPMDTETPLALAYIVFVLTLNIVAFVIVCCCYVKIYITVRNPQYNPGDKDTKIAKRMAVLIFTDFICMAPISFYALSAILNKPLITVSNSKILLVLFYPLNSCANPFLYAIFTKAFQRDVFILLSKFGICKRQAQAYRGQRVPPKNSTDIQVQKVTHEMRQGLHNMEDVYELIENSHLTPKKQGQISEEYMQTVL
#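 TSHR-expressing cells, 200/well, pre-treated with compound, then stimulated with EC80 TSH (4nM final) for 2 hours at 37 deg C. cAMP measured by competitive HTRF: anti-cAMP cryptate antibody in lysis buffer plus cAMP-d2, read after 30 minutes at room temperature.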
# Starred values were filed as active, the others as inactive; ? = inconclusive; . = not tested or not shown; [ ] = another dose, or the depositor's remark. Unless noted, calls follow the shape of the dose curve; as a rule, active = well fitted curve in the direction sought with a large enough effect; inconclusive = small, poorly fitted or top-dose-only effect, or another doubt; inactive = no such curve, though single readings can be large; an effect the other way counts as inactive or inconclusive. Unless noted, % is scaled to controls: 0 for no effect and ±100 for the full control effect.
SMILES,ELG1 DNA repair,RORgamma inh,B2AR arrestin,VP16 counter,TSHR antag
O=[N+]([O-])c1cc(Br)c(Nc2ccccc2)c([N+](=O)[O-])c1,-13%,?,0%,13µM*,-6
CCc1ccc(NC(=S)N2CCN(S(=O)(=O)c3ccccc3)CC2)cc1,0%,18µM*,0%,?,-3
COc1ccccc1-c1cnnc(N/N=C/c2ccc(-c3cccc(Br)c3)o2)n1,8.2µM*,1µM*,0%,2µM*,13
CCC(=O)NC(c1ccco1)c1cc(Br)c2cccnc2c1O (stereo unspecified),.,.,9%,.,12
O=S(=O)(CC(CN1CCCCC1)N1CCCCC1)c1ccc2ccccc2c1 (stereo unspecified),?,13µM*,0%,?,-2
Cc1cccc(CS(=O)(=O)c2ncc(Cl)c(C(=O)NCc3ccc4c(c3)OCO4)n2)c1,2%,6.3µM*,-1%,3.2µM*,34
CCN(CC)c1ccc(NC(=O)Cn2cc3c(n2)CCC(C)C3)c(C)c1 (stereo unspecified),?,-54%,0%,11µM*,12
COc1ccc(OC)c(C2SCCN2S(C)(=O)=O)c1 (stereo unspecified),9%,11µM*,-2%,3%,5
O=C(NC(=S)N1CCN(c2ccccc2)CC1)c1ccc(S(=O)(=O)N2CCOCC2)cc1,18µM*,0.71µM*,0%,0.63µM*,-7
COc1cc(/C=N/Nc2nc(Nc3ccccc3)nc(N3CCCCC3)n2)ccc1OCC(=O)O,9%,-9%,6%,-14%,-4
N=c1c2c(n(Cc3ccc(F)cc3)c3c1CCC3)CCCC2,-5%,-13%,0%,-12%,-3
Oc1c(Br)cc(Br)cc1/C=N/NC(=S)N[C@H]1CC2C=CC1C2 (stereo partly specified),?,?,-1%,?,25
O=C1CNC(=S)N1c1nc(-c2ccccc2)cs1,?,3.2µM*,0%,?,10
Cc1ccc(S(=O)(=O)N[C@H]2COC(=O)C/C=C\[C@H](C)[C@@H](NS(=O)(=O)c3ccc(C)cc3)COC(=O)C/C=C\[C@@H]2C)cc1,.,-3%[10 µM],.,-6%[10 µM],.
S=c1[nH]c2ccccc2s1,.,7.9µM*,.,10µM*,.
COc1ccc(CCn2c(N)c(C(=O)NCc3ccco3)c3nc4ccccc4nc32)cc1OC,10µM*,27%,0%,-11%,5
COCCn1c(-c2ccccc2F)n[nH]c1=S,8%,8%,-1%,-1%,30
COc1cccc(-c2cc(C(F)(F)F)n3nc(C(=O)N4CCCCC4c4cccnc4)cc3n2)c1 (stereo unspecified),21µM*,22%,0%,-9%,-3
CCn1nc2cc(C(=O)NCC34CC5CC(CC(C5)C3)C4)ccc2c1OC,5%,7.1µM*,0%,?,13
O=C(NC(=S)Nc1ccccc1N1CCN(C(=O)c2ccccc2)CC1)c1cccs1,?,-21%,0%,-7%,-2
Cc1ccc(C)c(N2CCN(C(=O)c3ccc(CS(=O)Cc4ccc(Cl)cc4)o3)CC2)c1 (stereo unspecified),15µM*,10%,0%,6%,-10
CC(C)NC(=O)NC(=O)COC(=O)CCCSc1nc2ccccc2s1,11%,11µM*,0%,6.3µM*,25
CSc1ccc(C2C(C#N)=C(N)Oc3c2ccc(=O)c2c(C)oc(C)c32)cc1 (stereo unspecified),-18%,6.3µM*,0%,?,11
CS(=O)c1nc(-c2ccc(Br)cc2)cc(-c2ccccc2)c1C#N (stereo unspecified),?,7.9µM*,12%,14µM*,-73*
CC(C)CC(=O)Nc1ccc(C(=O)COC(=O)CN2C(=O)NC3(CCCCC3C)C2=O)cc1 (stereo unspecified),8%,.,0%,.,11
SMILES,ELG1 DNA repair,RORgamma inh,B2AR arrestin,VP16 counter,TSHR antag
N/C(=N\OC(=O)c1ccc(Cl)cc1)c1ccccn1,?,8.9µM*,-1%,10µM*,-5
O=C(NCc1cccc(Cl)c1)c1cnn2c1NC(c1ccco1)CC2C(F)(F)F (stereo unspecified),?,23%,0%,-4%,-3
CC(C)Cn1c2c(c(O)c(C(=O)Nc3ncccc3O)c1=O)CCCC2,?,?,0%,14µM*,-9
Brc1cc2c(cc1Br)OCCOCCOCCOCCO2,-9%,27%,0%,1%,2
COc1ccc(CNC(=O)C(c2cccs2)N(Cc2ccco2)C(=O)Cc2cccs2)cc1 (stereo unspecified),15µM*,?,-1%,-30%,57
N#CCCn1cc(CNC2CCC(O)CC2)c2ccccc21 (stereo unspecified),7%,3%,0%,3%,9
O=C1CC(C(=O)N2CCCc3ccccc32)CN1c1ccc(Cl)cc1 (stereo unspecified),16%,31%,0%,27%,4
CC(C)C[C@H](NC(=O)[C@H](CO)NC(=O)[C@H](C)NC(=O)[C@H](CCCN=C(N)N)NC(=O)[C@H](CCCN=C(N)N)NC(=O)[C@@H](N)CC(C)C)C(=O)NCC(=O)O,.,-9%,.,2%,.
COCCNC(=O)Cn1cc(/C=C(\C#N)C(=O)NC2CCCC2)c2ccccc21,-10%,10%,0%,-8%,16
Cc1ccc(SCc2nnc(NC(=O)c3ccccc3)s2)cc1,-16%,-5%,0%,11%,24
CN(Cc1ccco1)c1ccnc(-c2ccoc2)n1,.,-13%,.,-16%,.
O=C(CCN1C(=O)c2ccccc2C1=O)C1=NN[C@@H]2C(=O)N(c3ccc4c(c3)OCCO4)C(=O)[C@H]12,6%,5%,-1%,-11%,10
CC(C)OCCCNC(=S)Nc1ccc(S(N)(=O)=O)cc1,5%,8%,4%,35µM*,-13
COc1cc(NC(=S)Nc2ccccn2)c(OC)cc1Cl,21%,1.3µM*,0%,7.1µM*,-4
O=C(NCCc1ccccc1)c1cccnc1N1CCCCCC1,-23%,22%[10 µM],-3%,2%,-80*
C/C(=N/Nc1ccc(F)cc1)c1ccc(Cl)s1,10%,16%,0%,14%,5
CCOC(=O)OCC1OC(c2ccccc2)C=CC1Oc1ccc2oc(=O)cc(C)c2c1 (stereo unspecified),.,-2%[10 µM],.,5%[10 µM],.
COc1ccc(-c2nc3cnc(N4CCOCC4)nc3n(Cc3cccc(OC)c3)c2=O)cc1,.,-22%,.,-1%,.
CC(C)=CCCC1(C)C=Cc2c(c(C)cc3c2[nH]c2ccccc23)O1 (stereo unspecified),.,30%,.,-7%,.
CC1=CC(C)(C)n2c(O)c(N=NC(N)=S)c3cccc1c32,15%,1.1µM*,0%,2µM*,-15
CC1=CCC2C(=O)N(c3nc4ccccc4n3C)C(=O)C2C1 (stereo unspecified),.,3.5µM*,.,?,.
Cc1nc2ccccc2n1CC(=O)OCC(=O)NC1CC1,9%,2%,0%,-6%,0
Oc1ccc(Cn2ccnc2)c2cccnc12,-21%,?,0%,?,-9
COC(=O)c1c(C)oc2ccc(N(C(=O)c3ccncc3)S(=O)(=O)c3ccccc3)cc12,-11%,-27%,0%,?,-13
C/C(=N\Nc1nc2ccccc2s1)c1cccs1,?,0.71µM*,-1%,3.5µM*,10
CCCCC(C)(O)C/C=C/[C@H]1[C@H](O)CC(=O)[C@@H]1CCCCCCC(=O)O (stereo partly specified),.,-14%,.,-15%,.
